# Test results reported in PubChem BioAssay (Tox21).
# Records with an inconclusive call do not appear. Calls of active or inactive are those of the source. Calls come from the whole dose curve.
# Test: qHTS assay for small molecule agonists of the p53 signaling pathway (AID 651631); note: nearly all actives have a fitted effect of over 15% in size
# Details: HCT-116 p53RE-bla reporter, beta-lactamase FRET ratio, 16 h; series mostly up to 73.3 µM; activation: at the top concentration
# Description: U.S. Tox21 Program National Center for Advancing Translational Sciences [NCATS] NIH Chemical Genomics Center [NCGC] U.S. Environmental Protection Agency [EPA] National Institutes of Environmental Health Sciences [NIEHS] National Toxicology Program [NTP] U.S. Food and Drug Administration [FDA] Tox21 Assay Overview: p53, a tumor suppressor protein, is activated following cellular insult, including DNA damage and other cellular stresses. The activation of p53 regulates cell fate by inducing DNA repair, cell cycle arrest, apoptosis, or cellular senescence. The activation of p53, therefore, is a good indicator of DNA damage and other cellular stresses. The CellSensor p53RE-bla HCT-116 cell line (Invitrogen) contains a stably integrated beta-lactamase reporter gene under control of the p53 response elements. The activation of the reporter gene under culture conditions can be detected by fluorescence intensity. This cell line was used to screen the Tox21 compound library in a 1536-well plate format and to identify agonists that activate the p53 signaling pathway.
# Tox21 Assay Protocol Summary: The p53RE-bla cells were dispensed at 4,000 cells/5 ul/well in 1536-well black wall/clear bottom plates using a Multidrop dispenser. After the assay plates were incubated at a 37 C/5% CO2 incubator for 5 hours, 23 nL of compounds dissolved in DMSO, positive controls or DMSO only was transferred to the assay plate by a pin tool. The plates were incubated at 37 C for 16 hours. After 1 uL of LiveBLAzerTM B/G FRET substrate was added using a Flying Reagent Dispenser, the plates were incubated at room temperature for 2 hours, and fluorescence intensity was measured by an Envision plate reader.
# % is set by controls: 0 for no effect and ±100 for the full control effect.
SMILES,outcome,activation
CC(C)=CCl,inactive,–
O=C(O)CCCCCCCCC(=O)O,inactive,–
COc1cc(OC)c(C(=O)CCCN2CCCC2)c(OC)c1,–,-1.92% [at 34.7 µM] (inactive)
CN(C)CCOC(=O)COc1ccc(Cl)cc1,inactive,–
CC(=O)OCCOC(C)=O,inactive,–
CC(C)CCCCCCCOC(=O)CCCCC(=O)OCCCCCCCC(C)C,inactive,–
C=Cc1ccc(C)cc1,inactive,–
CSc1ccc(Cl)cc1,inactive,–
CC(=O)c1ccc(O)cc1,inactive,–
Clc1ccccn1,inactive,–
CCOC(=O)n1ccn(C)c1=S,–,-1.23% (inactive)
C=CC[N+](C)(C)CC=C,inactive,–
Cc1ccc(S(=O)(=O)N=C=O)cc1,inactive,–
CN1C(=O)CC[C@H]1c1cccnc1,inactive,–
CC(CCl)OP(=O)(OC(C)CCl)OC(C)CCl (stereo not given),–,-3.13% (inactive)
Brc1ccc(Br)c(Br)c1,inactive,–
Cc1ccc(C(C)C)c(O)c1,–,-1.9% (inactive)
C=CC(C)CCCC(C)(C)O (stereo not given),inactive,–
c1ccc2c(c1)Cc1ccccc1-2,inactive,–
CC(=O)CC(C)(C)O,inactive,–

SMILES,outcome,activation
Cc1ccc2ncccc2c1,inactive,–
COc1ccc(C)cc1N,–,-1.26% (inactive)
CC1(C)S[C@@H]2[C@H](NC(=O)COc3ccccc3)C(=O)N2[C@H]1C(=O)O,–,2.62% (inactive)
NCCCCCCN,inactive,–
CCCCCCCCCCCCCCCC(=O)OC(C)C,–,-5.11% (inactive)
C=C(C)C(=O)OCC(C)C,inactive,–
COC(=O)c1cccnc1,inactive,–
CCO[Si](CCCN)(OCC)OCC,inactive,–
COc1ccccc1OCC(O)CO (stereo not given),inactive,–
CCc1ccccc1CC,inactive,–
CC(C)OP(=O)(CP(=O)(OC(C)C)OC(C)C)OC(C)C,–,-3% (inactive)
C[Si]1(C)O[Si](C)(C)O[Si](C)(C)O[Si](C)(C)O1,–,1.25% (inactive)
CCCCOC(=O)c1ccc(N)cc1,inactive,–
CC1(C)CC(N)CC(C)(CN)C1 (stereo not given),–,2.77% [at 95.1 µM] (inactive)
CC(=O)CCC=C(C)C,–,2.21% [at 95.1 µM] (inactive)
CCCOC(=O)c1ccccc1,–,-0.354% (inactive)
COCCOC(=O)c1ccccc1C(=O)OCCOC,–,4.77% [at 95.1 µM] (inactive)
CCCCCCCC=O,inactive,–
NCCNCCN,inactive,–
NCCN1CCNCC1,inactive,–
